Screening results (PubChem BioAssay)
HIV RNase H inh-1 – HIV-1 RT RNase H inhibitors, primary screen, biochemical, fluorescence; inhibition, % at 10 µM; actives 1.9% (n = 65,000); Gag-Pol polyprotein (Human immunodeficiency virus type 1 group M subtype B (isolate …; RT-RNase H RNA/DNA duplex cleavage; in the data active = inhibition above about 50%
HIV RNase H inh-2 – HIV-1 RT RNase H inhibitors, retest, confirmation, biochemical. actives 39% (n = 1,000). Recombinant RT RNase H, fluorescent RNA/DNA duplex cleavage. AID 651, 2007. inhibition, % at 10 µM. shares compounds with HIV RNase H inh-1; in the data active = inhibition above about 48%; inconclusive = no clear call, values can overlap the other calls
Starred values were filed as active, the others as inactive; ? = inconclusive. The entries come from a sample that favours hits as a whole.

SMILES | HIV RNase H inh-1 | others
c1ccc2[nH]c(SN3CCOCC3)nc2c1 | 90.6* | HIV RNase H inh-2=66.1*
CCc1nc2ccccc2n1CCC(C)C | -44.7
CC(C)(C)C1=Nn2c(nnc2-c2n[nH]c3c2CCC3)SC1 | 52.8* | HIV RNase H inh-2=34.9
C/C(=N\n1nnnc1Nc1ccccc1)c1ccc(N)cc1 | -14.3
COc1ccc([C@@H]2Sc3ccccc3N(CCN(C)C)C(=O)[C@@H]2OC(C)=O)cc1 | -2.7
CCSc1nnc(Cc2cc(=O)[nH]c(=O)[nH]2)n1-c1cc(C)ccc1C | -13.8
N#CC1=C(N)SC(N)=C(C#N)C1c1cccc(Oc2ccccc2)c1 | 70.4* | HIV RNase H inh-2=38.6
O=C(Nc1ccccc1C(=O)N1CCN(c2ccccc2)CC1)c1ccco1 | -5.1
O=C(Nc1ccc(S(=O)(=O)N2CCN(Cc3ccccc3)CC2)cc1)c1cnccn1 | 3.0
Cc1cc(C)c(NC2=NCC(=O)N2C2CCCCC2)c(C)c1 | -56.9
Cc1nc(-c2cccc(S(=O)(=O)N3CCOCC3)c2)cs1 | 78.1* | HIV RNase H inh-2=58.2*
CCCOc1c(OC)cccc1C1CC(=O)Nc2cc(OC)c(OC)c(OC)c21 (centres undefined) | 65.5* | HIV RNase H inh-2=35.0
C=CCSc1nnc2c(n1)OC=Nc1ccccc1-2 | -9.7
CSc1nn(CCc2ccncc2)c(=S)s1 | -27.1
N#CC1=C(N)SC(N)=C(C#N)C1C1CC=CCC1 (centres undefined) | 1.9
N#CC1=C(N)SC(N)=C(C#N)C1c1c(Cl)cccc1Cl | -12.1
Cc1ccc(-c2cc(C(=O)NCCCn3ccnc3)c3cc(Br)ccc3n2)o1 | 78.0* | HIV RNase H inh-2=22.5
Cc1ccc(-n2nnc3c(SCC(=O)N4CCN(c5ccccc5)CC4)ncnc32)cc1 | 2.5
O=C1NCCCc2c1oc1ccc(O)cc21 | 1.5
CCCn1c2c(c(O)c(C(=O)Nc3ncccc3C)c1=O)CCCC2 | -10.5
Cc1cc(C)n2nc3nc4c(cc3c2n1)CCCC4 | -16.4
CCn1c(=O)cc(SCC(=O)Nc2ccccc2N2CCN(C)CC2)c2ccccc21 | -2.5
C=CCSc1nc(N)c(C(=O)Nc2ccccc2C)cc1C(N)=O | -0.1
CCC(c1nnnn1Cc1ccccc1)N(Cc1ccco1)Cc1cc2cc(OC)ccc2[nH]c1=O (centres undefined) | -9.6
CCc1ccccc1NC1=NCC(=O)N1C1CCCCC1 | 82.7* | HIV RNase H inh-2=20.1
SMILES | HIV RNase H inh-1 | others
Cc1cc(C)c(S(=O)(=O)NCc2cn3c(C)csc3n2)cc1C | -15.7
O=C(CSc1nnc(Nc2ccccc2F)s1)NCc1ccco1 | 33.3
CCC(=O)N/C(=N/c1nc(C)cc(C)n1)Nc1cccc(OC)c1 | -10.4
O=C(c1ccc2c3c(cccc13)CC2)N1CCOCC1 | 6.4
O=C(O)CN(Cc1ccccc1)S(=O)(=O)c1ccc(F)cc1 | 33.5
CCCc1[nH]nc2c1C(CCc1ccccc1)C(C#N)=C(N)O2 (centres undefined) | -5.6
CCCOc1ccc2ccccc2c1/C=N/n1c(C)nnc1-n1nc(C)cc1C | -58.0
COc1ccccc1NC(=O)NCCN1C(=O)C2C3C=CC(C3)C2C1=O (centres undefined) | -10.4
CC(C)Cn1c2c(c(O)c(C(=O)Nc3nccs3)c1=O)CCCC2 | 34.5
Cc1cc(C)c(NC(=O)CN2CCN3CCCC3C2)c(C)c1 (centres undefined) | -9.3
COc1ccc(C(c2sc3nc(C)nn3c2O)N2CCCCC2)cc1 (centres undefined) | -3.0
O=C1NC2NC(=O)N(C(Cc3ccccc3)C(=O)O)C2N1 (centres undefined) | 1.5
Cc1c(NC(=O)COc2ncnc3ccccc23)c(=O)n(-c2ccccc2)n1C | -14.1
CCOC(=O)CNC(=O)C(NC(=O)C1CCC(C)CC1)C(C)CC (centres undefined) | 0.2
Nc1sc2c(c1C(=O)NC1CCS(=O)(=O)C1)CCCC2 (centres undefined) | 65.9* | HIV RNase H inh-2=26.5
CCS(=O)(=O)N1CCN(S(=O)(=O)c2ccc(F)cc2)CC1 | -7.7
Cc1ccc(NC(=O)C2CCN(S(=O)(=O)c3c(C)n[nH]c3C)CC2)nc1 | -16.7
COc1ccc(C(=O)NCCCn2ccnc2)cc1 | -8.6
O=C1CCCN1c1cc(Cl)ccc1Cl | -12.3
O=C(Cc1cccs1)N1CCCC(c2nc3c(nnn3Cc3cccc(Cl)c3)c(=O)[nH]2)C1 (centres undefined) | -7.0
COc1ccc2[nH]c(=O)c(CNC3CCCCC3)cc2c1 | -2.6
CCc1ccc(NC(=O)c2ccc3c(c2)C(=O)N(Cc2ccco2)C3=O)cc1 | 43.2
O=C(Nc1ccccn1)C1CCN(S(=O)(=O)c2cccs2)CC1 | -6.0
Cc1ccccc1Nc1nnc(SCC(=O)NC(=O)NCc2ccco2)s1 | 66.6* | HIV RNase H inh-2=20.2
CC(C)NC(=O)CSc1nnc(-c2ccc(C(C)(C)C)cc2)n1C | 5.2
SMILES | HIV RNase H inh-1 | others
COC(=O)CSc1nnc(CNC(=O)Cc2ccccc2)n1C | -11.1
Cc1ccc2cc3cc(C(=O)NCc4ccc5c(c4)OCO5)oc3nc2c1 | 33.4
C=CCn1c(=S)[nH]c2ccccc2c1=O | -27.2
CS(=O)(=O)N(CC(=O)NCc1ccco1)c1ccc(Cl)c(C(F)(F)F)c1 | -5.4
C=CCSc1nc2c(c(=O)[nH]c(=O)n2C)n1Cc1ccc(C)cc1 | 84.3* | HIV RNase H inh-2=30.6
COc1ccc(-c2cn3c(C)c(C(=O)N4CCN(c5ccc(OC)cc5)CC4)sc3n2)cc1 | 38.1
COC(=O)c1ccccc1NC(=O)c1ccc2c(c1)C(=O)N(Cc1ccco1)C2=O | 60.9* | HIV RNase H inh-2=94.3*
CCCOc1ccc(C2C(C#N)=C(N)Oc3nc[nH]c(=O)c32)cc1OC (centres undefined) | -9.9
COc1ccc(C(c2sc3nc(C)nn3c2O)N2CCc3ccccc3C2)cc1 (centres undefined) | 78.6* | HIV RNase H inh-2=4.5
Cc1nc2cc(F)ccc2n1C1CCN(S(=O)(=O)c2ccccc2)CC1 | -1.4
O=C(CNS(=O)(=O)c1ccc(Br)s1)N1CCC(N2CCCCC2)CC1 | -19.1
COC(=O)c1sccc1NC(=O)c1ccc(Br)o1 | -32.2
Cc1occc1-c1nnc2sc(-c3ccc(-c4ccc(Cl)cc4)o3)nn12 | 24.4
O=S(=O)(/N=S1/CC=CCN1S(=O)(=O)c1ccccc1)c1ccccc1 (centres undefined) | 78.9* | HIV RNase H inh-2=60.4*
CCCC(C)C1C(C#N)=C(N)Oc2cc(C)oc(=O)c21 (centres undefined) | 0.2
Cc1c(Cl)c(C(F)(F)F)nn1CC(=O)N1CCSCC1 | -7.4
c1ccc(-c2nn3c(-c4ccccc4)nnc3s2)cc1 | -27.3
CCOc1ccc(N(CC(=O)Nc2ccc(OC)cc2)S(=O)(=O)c2c(C)noc2C)cc1 | -5.8
COc1ccc(Cc2nnc3n2N=C(c2cc4ccccc4o2)CS3)cc1OC | 70.8* | HIV RNase H inh-2=46.6
N#CC1=C(N)SC(N)=C(C#N)C1c1ccc(C(F)(F)F)cc1 | 60.7* | HIV RNase H inh-2=15.2
COCCN1C(=O)c2oc3ccccc3c(=O)c2C1c1ccc(O)c(OC)c1 (centres undefined) | 3.1
Cc1ccc(NC2=NC(c3ccco3)n3c(nc(C)cc3=O)N2)c(C)c1 (centres undefined) | 3.1
c1ccc2[nH]c(NCCCN3CCOCC3)nc2c1 | -4.0
CCCn1c2c(c(O)c(C(=O)Nc3nc(C)cs3)c1=O)CCCC2 | -1.0
COC(=O)c1c(NC(=O)c2ccc(Br)o2)sc(C)c1C | 74.3* | HIV RNase H inh-2=0.9
